Experimental data taken from ChEMBL document CHEMBL1157539, “Thousands of chemical starting points for antimalarial lead identification” (Nature, 2010).

How the values were obtained:
Format in all cases: functional
Plasmodium falciparum [1] = assay: GSK_TCMDC: Inhibition of Plasmodium falciparum 3D7 in whole red blood cells, using parasite LDH activity as an index of growth. Test compounds present at 2uM
Plasmodium falciparum [2] = assay: GSK_TCMDC: Inhibition of Plasmodium falciparum Dd2 in whole red blood cells, using parasite LDH activity as an index of growth. Test compounds present at 2uM
HepG2 = assay: GSK_TCMDC: Percent inhibition of human HepG2 cell line. Test compounds present at 10uM.

Compound | Inhibition (Plasmodium falciparum [1]) [%] | Inhibition (Plasmodium falciparum [2]) [%] | Inhibition (HepG2) [%]
S=C(NCCCCCN1CCC(c2c[nH]c3ccccc23)CC1)Nc1ccc(Cl)c(Cl)c1 | 100 | 31 | 89
Cc1ccccc1/N=C1\NC(=S)N(c2cccc(C(F)(F)F)c2)C12CCC(C(C)(C)C)CC2 (centres undefined) | 95 | 25 | 9
COc1cc(NC(=O)N2CCc3ccc(OCCN4CCCCC4)cc32)cc(C(F)(F)F)c1.O=C(O)C(F)(F)F | 100 | 93 | 9
C[C@H](NC(=O)[C@H](CCCCNC(=O)OC(C)(C)C)NC(=O)OC(C)(C)c1ccc(-c2ccccc2)cc1)C(=O)OCc1ccccc1 | 97 | 1 | 4
CCn1c(C=Cc2cc(Br)ccc2O)nc2ccccc2c1=O | 95 | 95 | 6
COc1ccc(-c2cc(C(=O)N[C@@H](CC3CCCCC3)C(=O)NCCN3CCCC3)ccc2O)cc1 | 90 | 12 | 12
Nc1nc(N)c2c(Cl)c(CNc3cccc(C(=O)O)c3)ccc2n1 | 93 | 97 | 69
O=C(NCc1ccccc1)c1ccc(C(=O)NCC2CNCCO2)cc1.O=C(O)C(F)(F)F (centres undefined) | 92 | 0 | 4
Cc1cccc2nc(O)c([N+](=O)[O-])c(O)c12 | 95 | 0 | 0
CCN(CC)CCCNc1ncc2c(-c3ccc(NC(=O)Nc4cc(C(F)(F)F)ccc4F)cc3)nn(C)c2n1.O=C(O)C(F)(F)F | 99 | 74 | 81
COC(=O)c1ccc(Nc2nccc(Nc3ccc(Oc4ccccc4)cc3)n2)cc1.Cl | 93 | 15 | 0
CCc1ccc(NC(=O)c2ccc(CN3CCCN(Cc4cccs4)CC3)cc2)cc1.O=C(O)C(F)(F)F | 87 | 0 | 57
CC(=O)Nc1cccc(C(=O)Nc2cccc(-c3ccc(-c4nc5cc(F)ccc5[nH]4)s3)c2)c1 | 94 | 30 | 88
CN1CCN(Cc2ccc(-c3ccc4c(Nc5ccc(Oc6ccccc6)cc5)ccnc4c3)o2)CC1 | 99 | 99 | 23
NCCNS(=O)(=O)c1ccc(-c2ccnc3[nH]c(-c4ccncc4)cc23)cc1.O=C(O)C(F)(F)F | 96 | 95 | 0
CC(C)N1CCN(C(CN2CCN(CCCOc3ccc4ccccc4c3)CC2)c2ccc(F)cc2)CC1.Cl (centres undefined) | 100 | 91 | 59
COc1cccc(Nc2nc(Nc3cccc(C#N)c3)cc(-c3ccncc3)n2)c1 | 100 | 46 | 28
Cc1cc(=NN=Cc2cccc(Cl)c2)c2ccc(F)cc2[nH]1 | 100 | 98 | 0
Cc1noc(C)c1-c1cccc(CNCc2ccc(-c3cccc(-c4nc5cccc(C)c5[nH]4)c3)cc2)c1.O=C(O)C(F)(F)F | 100 | 94 | 24
Oc1ccc(CCNc2nc(NCc3ccccc3-c3ccc(C(F)(F)F)cc3)nc(N3CCNCC3)n2)cc1 | 97 | 53 | 17
N=C(N)Nc1nc(-c2cccc(NC(=O)CCCCCCCON3C(N)=NC(N)=NC34CCCCC4)c2)cs1 | 96 | 89 | 1
Cc1cc(NCCc2cccc(F)c2)nc(NC(=N)Nc2cccc(C(F)(F)F)c2)n1 | 100 | 99 | 42
Nc1nc(Nc2cccc(Cl)c2)ncc1C(=O)NCc1ccncc1 | 98 | 29 | 3
Cc1c(C(=O)N2CCc3cc4nccc(N5CCN6CCC[C@H]6C5)c4cc32)cnn1-c1ccc(C#N)cc1.Cl | 90 | 27 | 0

Compound | Inhibition (Plasmodium falciparum [1]) [%] | Inhibition (Plasmodium falciparum [2]) [%] | Inhibition (HepG2) [%]
COc1cccc2cc(C(=O)N[C@@H](CC(C)C)C(=O)N[C@H](/C=N/NC(=O)N3CCN(C)CC3)CCc3ccccc3)oc12.Cl | 85 | 73 | 1
COc1ccc(-c2ccc(NC(=O)c3cccc(C#N)c3)cc2)cc1CN1CCCC(C(N)=O)C1.O=C(O)C(F)(F)F (centres undefined) | 98 | 44 | 12
CS(=O)(=O)Nc1ccc(-c2ccc3ccnc(N)c3c2)cc1.O=C(O)C(F)(F)F | 85 | 75 | 31
C=CCn1c(C)cc(C(=O)COc2ccc(S(=O)(=O)N3CCOCC3)cc2[N+](=O)[O-])c1C | 94 | 5 | 0
Cc1cccc2nc(-c3cccc(-c4ccc(CNCCNC(=O)c5ccnn5C)cc4)c3)[nH]c12.O=C(O)C(F)(F)F | 100 | 100 | 21
Cc1ccc(Cc2cnc(CN3CCCCC3)c(O)c2)cc1.Cl | 93 | 75 | 4
CN(CCO)Cc1cccc(-c2ccc(NC(=O)c3cccc(C#N)c3)cc2)c1.O=C(O)C(F)(F)F | 97 | 57 | 23
COc1ccc2nccc(N3CCC(CCNCc4cc5c(cn4)OCCO5)CC3)c2n1.Cl | 100 | 100 | 18
O=C(Nc1ccc(F)cc1)c1nc2ccccc2nc1Cl | 80 | 62 | 44
O=C(NCC1COc2ccccc2O1)c1cnc2c(c1)nc(-c1c[nH]c(-c3ccccc3)n1)n2CCSCc1c(F)cccc1Cl (centres undefined) | 95 | 10 | 6
CCCCN(Cc1cc(Cl)c(OCC)c(OC)c1)c1ccc(C(O)(C(F)(F)F)C(F)(F)F)cc1.O=C(O)C(F)(F)F | 92 | 97 | 5
CCc1ccccc1NC(=O)CN1CCN(c2ncnc3scc(-c4ccc(F)cc4)c23)CC1 | 83 | 62 | 6
CN1CCCC(CN2CCN(Cc3cccc(-c4csc(-c5nc6ccccc6[nH]5)c4)c3)CC2)C1.O=C(O)C(F)(F)F (centres undefined) | 100 | 100 | 65
COc1ccc(NC(=O)[C@H](CC(C)C)Nc2cc(C)nc(NCCc3cccs3)n2)cc1.O=C(O)C(F)(F)F | 100 | 68 | 5
CN1CCN(c2ccnc3ccc(NC(=O)Nc4ccc(-c5ccncc5)c5ccccc45)cc23)CC1 | 100 | 84 | 76
CCOc1cc(C(=O)N[C@@H](Cc2ccccc2)[C@H](O)CNCc2cc(OC)cc(OC)c2)cc(N2CCCS2(=O)=O)c1.Cl | 94 | 66 | 0
COc1ccc(S(=O)(=O)NCCCC2CCN(CCCCCNC(=O)C=Cc3ccc(Cl)c(Cl)c3)CC2)cc1 | 85 | 12 | 24
COc1ccc(CNC2CCN(C)CC2)cc1-c1ccc(S(=O)(=O)NCc2ccccc2)c(F)c1.O=C(O)C(F)(F)F | 100 | 97 | 53
CN(C)c1ccc(C2c3[nH]cnc3CCN2C(=O)Nc2cccc([N+](=O)[O-])c2)cc1 (centres undefined) | 98 | 15 | 0
Cc1cc(N[C@@H](Cc2ccccc2)C(=O)NCCc2ccccc2)nc(NCCc2cccs2)n1.O=C(O)C(F)(F)F | 99 | 84 | 12
CCCN/C=N/c1cc(-c2csc(NC(=N)N)n2)cc([N+](=O)[O-])c1 | 91 | 1 | 12
CCCNC(=O)C1CCN(C(c2ccc(Cl)cc2)c2ccc(Cl)cc2)CC1 | 98 | 96 | 7
COc1cc(Nc2ccnc3cc(-c4nccs4)ccc23)ccc1OCCCc1nc2ccccc2[nH]1.Cl | 100 | 68 | 100
CC=CC1CCNC(C(O)c2ccnc3ccc(OC)cc23)C1 (centres undefined) | 91 | 1 | 0
